Measured values reported in PubChem BioAssay (EPA / NIEHS).
Results filed as inconclusive are left out. Where a structure was tested more than once in an assay, its records may differ in their call. Calls of active or inactive are those of the source. Rule for the calls: active = hit-call score of the fitted dose curve at least 0.9, where 1 is the maximum; inconclusive = response in the unintended direction; inactive = score below 0.9.

Experiment: TOX21_p53_BLA_p2_viability: Viability Assessment in the Tox21 HCT-116 p53 Agonism Beta-lactamase Assay, Phase 2 (AID 2283591);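 note: compound exposure lasted 16 h at 37 °C; actives lower the ATP signal meaning cytotoxicity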
Source text: TOX21_p53_BLA_p2 is a cell-based, single-readout assay that uses HCT116, a human intestinal cell line, […] in a 1536-well plate.TOX21_p53_BLA_p2_viability is an assay readout measuring cellular ATP content and detected with CellTiter-Glo Luciferase-coupled ATP quantitation.TOX21_p53_BLA_p2_viability used a type of viability reporter where loss-of-signal activity can be used to understand changes in the cell viability. Furthermore, this assay endpoint can be referred to as a secondary readout, because this assay has produced multiple assay endpoints where this one serves a viability function. To generalize the intended target to other relatable targets, this assay endpoint is annotated to the cell cycle intended target family, where the subfamily is cytotoxicity.
Thawing Method: Place 14 mL of pre-warmed thaw medium into a 15 mL of conical tub. Remove the vial of cells to be thawed from liquid nitrogen and thaw rapidly by placing at 37C in a water bath with gentle agitation for 1-2 minutes. Decontaminate the vial by wiping with 70% ethanol before opening in a biological safety cabinet. Transfer the vial contents drop-wise into 14 mL of thaw medium in a sterile 15-mL conical tub. Centrifuge cells at 900 rpm for 4 minutes and resuspend in thaw medium. Transfer contents to the T75 tissue culture flask containing Thaw Medium and place flask in a humidified 37C/5% CO2 incubator. Switch to growth medium at first passage.Propagation Method: Aspirate medium, rinse once in DPBS, add 0.25% Trypsin/EDTA and swirl to coat the cell evenly. Add an equal volume of Growth Medium to inactivate Trypsin after 2-3 minutes incubation at 37C. Centrifuge cells at 900 rpm for 4 minutes and resuspend in growth medium. Cell should be passage or fed at least twice a week.Assay Protocol: Harvest cells from culture in growth medium and resuspend in assay medium. 2.2 Dispense 4000 cells/5 uL/well into 1536-well black/clear bottom plates using a Multidrop dispenser. After the cells were incubated at 37C for 5 hours, 23 nL of compounds dissolved in DMSO were transferred to the assay plate by a PinTool resulting in a 217-fold dilution. Incubate the plates for 16 hours at 37C, 5% CO2. Add 1 uL of 6X LiveBLAzer FRET B/G (CCF4-AM) Substrate Mixture to each well using a BioRAPTR dispenser and incubate the plates at room temperature for 2 hours. Measure fluorescence intensity at 460 and 530 nm emission and 405 nm excitation by an Envision detector. Data is expressed as the ratio of 460nm/530nm emissions. Add 4 uL of Cell-titer Glo to each well using BioRAPTR and incubate the plates at room temperature for […]. For cell viability readout that measures cytotoxicity, 4 ul/well of CellTiter-Glo reagent was added into the assay plates using a Flying Reagent Dispenser. After 30 min incubation at room temperature, the luminescence intensity in the plates was measured using a ViewLux plate reader.

SMILES | outcome | AC50
NC(=O)c1ccc([N+](=O)[O-])cc1Cl | inactive | –
CCN(CC)CCOC(=O)c1cccnc1 | inactive | –
c1cnccn1 | inactive | –
O=S(=O)(O)c1cc(Cl)c(Cl)cc1Cl | inactive | –
CCC[C@@]1(CCc2ccccc2)CC(O)=C([C@H](CC)c2cccc(NS(=O)(=O)c3ccc(C(F)(F)F)cn3)c2)C(=O)O1 | inactive | –
COc1c2occc2cc2ccc(=O)oc12 | inactive | –
CC/C=C\C/C=C\C/C=C\C/C=C\C/C=C\CCCC(=O)O | inactive | –
OCC(O)[C@@H](O)[C@H](O)[C@H](O)CO[C@H]1O[C@H](CO)[C@@H](O)[C@H](O)[C@H]1O (stereo not given in full) | inactive | –
CCC(CC)(CC(=O)Nc1cccc(/C=C/c2nc(C3CCC3)cs2)c1)C(=O)O | inactive | –
C=C(C)c1ccccc1 | inactive | –
CC/C=C\CCCCCO | inactive | –
O=C(O)Cc1cn(-c2ccccc2)nc1-c1ccc(Cl)cc1 | inactive | –
CCCCCCCCCCCCCCCBr | inactive | –
O=C(NOCC1CC1)c1ccc(F)c(F)c1Nc1ccc(I)cc1Cl | inactive | –
CC[C@@H](CO)NCCN[C@@H](CC)CO | inactive | –
CCCCNCCCC | inactive | –
CN(C)CCOCCN(C)CCO | inactive | –
CCCCCCC(=O)O[C@H]1CC[C@H]2[C@@H]3CCc4cc(O)ccc4[C@H]3CC[C@]12C | inactive | –
NC(=O)c1ccccc1C(N)=O | inactive | –
CC(=O)OC[C@H]1O[C@@H](n2ncc(=O)[nH]c2=O)[C@H](OC(C)=O)[C@@H]1OC(C)=O | inactive | –

SMILES | outcome | AC50
CC(=O)O[C@@H]1C(=O)O[C@@H]2[C@H]1OC(=O)[C@@H]2OC(C)=O | inactive | –
COc1cccc2c1C(=O)c1c(O)c3c(c(O)c1C2=O)C[C@@](O)(C(=O)CO)C[C@@H]3O[C@H]1C[C@H](N)[C@H](O[C@@H]2CCCCO2)[C@H](C)O1 | – | 7.4 µM (active)
O=C(Cc1cccs1)N[C@@H]1C(=O)N2C(C(=O)[O-])=C(C[n+]3ccccc3)CS[C@H]12 | inactive | –
CCCOC(=O)c1ccccc1 | inactive | –
c1ccc(CCNc2nc(-c3ccccc3)cs2)cc1 | inactive | –
c1cnc(N2CCN(Cc3ccc4c(c3)OCO4)CC2)nc1 | inactive | –
O=Cc1ccc(Cl)cc1 | inactive | –
CC(CCC(=O)O)C(=O)O (stereo not given) | inactive | –
NNCCc1ccccc1 | inactive | –
CCOC(=O)OCC/C(SC(=O)OCC)=C(\C)N(C=O)Cc1cnc(C)nc1N | inactive | –
O=C1c2ccccc2CN2C(=O)c3ccccc3CN12 | inactive | –
CN1CCCCC1CCN1c2ccccc2Sc2ccc(S(C)=O)cc21 (stereo not given) | inactive | –
Cc1c(NC(C)C)c(=O)n(-c2ccccc2)n1C | inactive | –
NS(=O)(=O)c1cc(Cl)c(Cl)c(S(N)(=O)=O)c1 | inactive | –
Oc1ccc(Sc2ccc(O)cc2)cc1 | inactive | –
Cc1occc1SSc1ccoc1C | inactive | –
COc1ccc2cc3[n+](cc2c1OC)CCc1cc2c(cc1-3)OCO2 | inactive | 20.8 µM (active)
CN[C@H](CC(C)C)C(=O)N[C@H]1C(=O)N[C@@H](CC(N)=O)C(=O)N[C@H]2C(=O)N[C@H]3C(=O)N[C@H](C(=O)N[C@H](C(=O)O)c4cc(O)cc(O)c4-c4cc3ccc4O)[C@H](O)c3ccc(c(Cl)c3)Oc3cc2cc(c3O[C@@H]2O[C@H](CO)[C@@H](O)[C@H](O)[C@H]2O[C@H]2C[C@](C)(N)[C@H](O)[C@H](C)O2)Oc2ccc(cc2Cl)[C@H]1O | inactive | –
O=S(=O)(O)CCO | inactive | –
